From PubChem
Compounds with a hit are over-represented: about 2.2% of the library has one in this group of screens.
TDP43 rescue: TDP-43 toxicity inhibition in yeast. Potency, µM (top dose mostly 46.1 µM), without a hit: top-dose growth rescue (activation), actives largely listed as activators. AID 652104. TDP-43 expressing yeast growth rescue, BacTiter-Glo, 24 h. 410,000 tested, 1.8% active; note: % of control where 0% means no effect; nearly all actives have a fitted effect of over 50% in size
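Yeast cells expressing TDP-43 under galactose induction are exposed to compounds for 24 hr at 30 deg C. BacTiter-Glo luminescence measures growth, so protective compounds score as activators.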
Abeta rescue: A-beta toxicity reversal in yeast. yeast expressing A-beta42, growth rescue, OD600, 48 h; response scale: 0% DMSO, 100% iron-clioquinol control. Potency, µM (highest dose often 46.1 µM), hits mostly activators. 410,000 tested, 0.063% active. AID 1347071; note: nearly all actives have a fitted effect of over 55% in size
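Yeast A-beta toxicity model in growth medium with pinned compounds, 48 h at 30 C; growth read as absorbance at 600 nm. Normalized to FeCl3/clioquinol equimolar mix (positive) and DMSO (negative).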
Mito fusion yeast: inhibitors of mitochondrial division or activators of mitochondrial fusion; Potency, µM (series often up to 46.1 µM), without a hit: top-dose growth rescue (activation), actives largely listed as activators; AID 485298; S. cerevisiae fusion-defective mutant growth rescue, CellTiterGlo 48 h; 320,000 tested, 0.23% active; note: % of control where 0% means no effect; nearly all actives have a fitted effect of over 45% in size
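Read-out: ATP-based luminescence (CellTiterGlo, 10 min ambient) reporting growth of fusion-defective ts yeast after 48 hours at 37C on glycerol/ethanol YPEG medium in the presence of compound.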
aSyn rescue: rescues yeast growth from alpha-synuclein toxicity; Potency, µM (series often up to 46.1 µM), for the others: top-dose growth rescue (activation), usual class: activators; Yeast expressing alpha-synuclein, growth rescue, BacTiter-Glo, 24 h; 370,000 tested, 0.14% active; note: % of control where 0% means no effect; nearly all actives have a fitted effect of over 65% in size
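Rescue of yeast growth: cells expressing toxic alpha-synuclein, induced in galactose at OD600 0.02, incubated with compound 24 h at 30 C. ATP luminescence quantified growth; inhibitors of toxicity appear as activators.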
ERG-DNA inh: inhibitors of human ERG Ets domain-DNA interaction; P11308; Potency, µM (highest dose often 76.9 µM), for the others: top-dose FP activity, negative = inhibition, usual class: inhibitors; fluorescence polarization, His-ERG Ets domain / labelled DNA; 370,000 tested, 0.028% active; active = well fitted inhibition curve with a large enough effect in the polarisation, with a control signal flat; inconclusive = small, poorly fitted or top-dose-only effect, or effect the other way, or a change in a side signal; inactive = no such curve, though single readings can be large or run the other way; the % refers to the polarisation;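 note: polarization taken with two DNA probes labelled with fluorescein and Texas red; % of control where 0% means no effect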
Target sequence (P11308 whole entry, looked up, the tested form may be a part): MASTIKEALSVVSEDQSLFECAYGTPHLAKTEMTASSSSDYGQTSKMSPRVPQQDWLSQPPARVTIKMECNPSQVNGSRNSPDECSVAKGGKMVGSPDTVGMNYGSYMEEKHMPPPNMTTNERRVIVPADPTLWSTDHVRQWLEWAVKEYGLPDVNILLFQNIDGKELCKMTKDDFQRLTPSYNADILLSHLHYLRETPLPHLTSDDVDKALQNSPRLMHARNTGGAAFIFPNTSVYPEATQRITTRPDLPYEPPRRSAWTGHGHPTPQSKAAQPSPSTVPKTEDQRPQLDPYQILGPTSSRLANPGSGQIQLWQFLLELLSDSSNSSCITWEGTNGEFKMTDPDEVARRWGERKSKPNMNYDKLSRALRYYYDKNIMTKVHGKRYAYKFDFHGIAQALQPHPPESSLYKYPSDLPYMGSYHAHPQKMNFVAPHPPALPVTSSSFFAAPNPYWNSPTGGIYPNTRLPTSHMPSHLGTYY
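His-tagged ERG Ets domain (1 uM in the protein solution; 300mM KCl, 50mM Tris-HCl, 1mM EDTA, 1mM DTT, pH 7.5) received compound, then a probe mix of 5 nM fluorescein-DNA and 100nM Texas-615-DNA. Fluorescence polarization was read for both dyes.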
FUS yeast rescue: rescues growth of FUS-expressing yeast | S. cerevisiae FUS-expressing, growth rescue, OD600, 24 h | Potency, µM (highest dose often 76.6 µM), most hits filed as activators | 390,000 tested, 0.24% active | AID 1347120;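 note: plate controls were DMSO vehicle for no effect and reference control for full effect; nearly all actives have a fitted effect of over 55% in size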
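Cultures pregrown in 2.5% raffinose medium are shifted to minimal medium containing 2% galactose to express toxic FUS. Compounds are tested at several concentrations. After 24hr at 30C, growth is quantified at 600 nm absorbance.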
* marks the source's active call; other numbers are inactive results; [ ] = remark or other dose. Unless noted, calls come from the whole dose curve; as a rule, active = well fitted curve in the direction sought with a large enough effect; inconclusive = small, poorly fitted or top-dose-only effect, or another doubt; inactive = no such curve, though single readings can be large; an effect the other way counts as inactive or inconclusive. Potency is the fitted concentration of half-maximal effect.

For COc1ccc2c(c1)C1=NN(/C(C)=C/C(C)=O)C(c3cccc(F)c3)C1CC2 (centres undefined) the results were TDP43 rescue inconclusive, Abeta rescue inactive, Mito fusion yeast 18µM*, aSyn rescue 5%, ERG-DNA inh 7% and FUS yeast rescue inactive.
COc1cc(-c2coc3c(C(=O)NCc4ccccc4)cccc23)ccc1O was read as TDP43 rescue 13µM*, Abeta rescue inactive, aSyn rescue 4% and FUS yeast rescue inconclusive.
Cc1ccccc1CN1CCC(CNc2ncnc3onc(-c4ccc(F)cc4)c23)CC1 was read as TDP43 rescue -3%, Abeta rescue inactive, ERG-DNA inh 0% and FUS yeast rescue inactive.
Screening CCOC(=O)Cn1nc(/C=C/c2ccc(C(C)C)cc2)ccc1=O returned TDP43 rescue 20µM*, Abeta rescue inactive, Mito fusion yeast -5%, aSyn rescue 18%, ERG-DNA inh 9% and FUS yeast rescue inconclusive.
Screening Cc1ccc(C)c(NS(=O)(=O)c2ccc(-c3cnc(C4CC4)o3)cc2)c1 returned TDP43 rescue 32µM*, Mito fusion yeast 0%, aSyn rescue inconclusive, ERG-DNA inh 14% and FUS yeast rescue inconclusive.
`COc1ccc(CCCNC(=O)C2(C)Cc3c(-c4ccc(NC(C)=O)cc4)ccnc3O2)cc1` (centres undefined) gave TDP43 rescue 10%, Abeta rescue inactive, aSyn rescue -4% and FUS yeast rescue inactive.
`COc1ccc(-n2cc(C(=O)NCCc3ccc(C)cc3)c3ccccc3c2=O)cc1` gave TDP43 rescue 18µM*, Abeta rescue inactive, ERG-DNA inh -7% and FUS yeast rescue inactive.
COc1ccc2nc(-c3ccccc3)cc(C(=O)OCC(=O)N3CCCCC3)c2c1 was read as TDP43 rescue inconclusive, Abeta rescue inactive, Mito fusion yeast inconclusive, aSyn rescue 17%, ERG-DNA inh 11% and FUS yeast rescue inconclusive.
For CC[C@]12c3[nH]c4ccccc4c3CCN1C(=O)C(CC(=O)NCc1cccc(C(F)(F)F)c1)C[C@@H]2C(=O)N1CCN(C(=O)c2ccco2)CC1 (some centres undefined) the results were TDP43 rescue 0%, Abeta rescue inactive, aSyn rescue 15%, ERG-DNA inh 6% and FUS yeast rescue inconclusive.
For N/C(=N\OC(=O)c1cccc(Br)c1)c1ccccn1 the results were TDP43 rescue 11µM*, Abeta rescue inactive, Mito fusion yeast 7%, aSyn rescue -10%, ERG-DNA inh 2% and FUS yeast rescue inactive.
CCOc1ccc(CNC(=O)C2CCN(c3nc4ccccc4nc3C(F)(F)F)CC2)cc1OC was read as TDP43 rescue 10%, Abeta rescue inactive, ERG-DNA inh -3% and FUS yeast rescue inactive.
`CCc1ccccc1-n1c(C)nc2cc(C(=O)NCCc3ccc(Cl)cc3)ccc21` gave TDP43 rescue 32µM*, Abeta rescue inactive, ERG-DNA inh 2% and FUS yeast rescue inconclusive.
`O=C(Cn1nnnc1-c1ccccc1F)Nc1ccc(OC(F)(F)F)cc1` gave TDP43 rescue 11%, Abeta rescue inactive, ERG-DNA inh -3% and FUS yeast rescue inactive.
Screening COc1cccc(-n2ccnc2SCC(=O)Nc2ccccc2F)c1 returned TDP43 rescue inconclusive, Abeta rescue inactive, Mito fusion yeast 6%, aSyn rescue 14%, ERG-DNA inh 8% and FUS yeast rescue inactive.
Screening CC(C)(C)C(=O)CSc1ncnc2sc3c(c12)CCC3 returned TDP43 rescue 10%, Abeta rescue inactive, Mito fusion yeast 8%, aSyn rescue -4%, ERG-DNA inh -17% and FUS yeast rescue inactive.
For COc1ccc(CC(=O)OCC(=O)NC(=O)NC23CC4CC(CC(C4)C2)C3)cc1 the results were TDP43 rescue 23%, Abeta rescue inconclusive, Mito fusion yeast 2%, aSyn rescue 13%, ERG-DNA inh -9% and FUS yeast rescue inactive.
Screening CNC(=S)N/N=C(\C)c1ccc(Cl)s1 returned TDP43 rescue 14µM*, Abeta rescue inconclusive, Mito fusion yeast -6%, aSyn rescue -9%, ERG-DNA inh -1% and FUS yeast rescue inactive.
Cc1ccc(CN=c2c([N+](=O)[O-])nn(-c3ccc(Cl)cc3)n2O)cc1 was read as TDP43 rescue 11µM*, Abeta rescue inconclusive, Mito fusion yeast 0%, aSyn rescue 13%, ERG-DNA inh -3% and FUS yeast rescue inactive.
For Cc1ccccc1OCc1nc(-c2cccnc2)no1 the results were TDP43 rescue 11µM*, Abeta rescue inactive, Mito fusion yeast 0%, aSyn rescue 11%, ERG-DNA inh -1% and FUS yeast rescue inactive.
Oc1ccccc1N1CCN(c2ncnc3scc(-c4ccccc4)c23)CC1 was read as TDP43 rescue 18µM*, Abeta rescue inactive, Mito fusion yeast 5%, aSyn rescue 26%, ERG-DNA inh -5% and FUS yeast rescue inconclusive.
For Nc1nnc(SCC(=O)OCC(=O)c2ccccc2)s1 the results were TDP43 rescue -8%[0.397 µM], Abeta rescue inactive, Mito fusion yeast 32µM*, aSyn rescue -8%, ERG-DNA inh 16% and FUS yeast rescue inactive.
Cc1ccc(-c2nc3ccc(Cl)cn3c2Cc2cccc(F)c2)cc1 was read as TDP43 rescue 14µM*, Abeta rescue inactive, aSyn rescue inconclusive and FUS yeast rescue inactive.
For COc1ccccc1CNc1nc(Oc2cccc(F)c2)c2sccc2n1 the results were TDP43 rescue 35µM*, Abeta rescue inactive, aSyn rescue 8% and FUS yeast rescue inconclusive.
Screening CNC(=O)c1cccnc1Nc1cccc(C(F)(F)F)c1 returned TDP43 rescue 18µM*, Abeta rescue inactive, Mito fusion yeast inconclusive, aSyn rescue -15%, ERG-DNA inh -8% and FUS yeast rescue inactive.
For Cc1nc2nc(SCc3ccc(F)cc3Cl)nn2c(C)c1Cc1ccccc1 the results were TDP43 rescue inconclusive, Abeta rescue inactive, ERG-DNA inh -4% and FUS yeast rescue inactive.
`COc1ccc(CNC(=O)c2ccc3c(c2)N=C(C)c2c(C)ccc(C)c2S3)cc1` gave TDP43 rescue 13µM*, Abeta rescue inactive, aSyn rescue 12%, ERG-DNA inh 9% and FUS yeast rescue inconclusive.
For Cc1ccc(Cl)cc1-n1ncc2c(NCCCc3ccccc3)ncnc21 the results were TDP43 rescue inconclusive, Abeta rescue inactive, ERG-DNA inh 0% and FUS yeast rescue inactive.
